# The supplement of paper PMC10037445
# Over roughly 2,900 compounds, “NF-kB SEAP reporter activity, fold change vs agonist alone” has its median near 0.99; the highest 2% begin near 2.6. What follows is part of a selection rich in the highest values, with near analogues and random picks from the rest.
# Legend:
# [1] = test system: RAW-Dual; experiment: NF-kB SEAP reporter activity, fold change vs agonist alone; higher = enhanced NF-kB activity
# Outline: (§1)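 Reporter activity is given as fold change relative to agonist-alone wells. To measure it, 50 nL of library stock was pin-tooled onto RAW-Dual macrophages (50,000 cells/well, DMEM, 384-well plates), a PRR agonist followed 1 h later, and cells stayed at 37 °C, 5% CO2. Twenty hours on, supernatant was assayed for IRF (QuantiLuc luminescence) and NF-κB (QuantiBlue, 620 nm absorbance), and wells under 70% of agonist-control IncuCyte confluency in both mask sets were marked cytotoxic.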
# [2] = test system: RAW-Dual; experiment: NF-kB SEAP reporter activity, fold change vs agonist alone; cytotoxicity flag (confluency mask): not cytotoxic; higher = enhanced NF-kB activity
# Outline: as §1
# [3] = test system: RAW-Dual; experiment: NF-kB SEAP reporter activity, fold change vs agonist alone; cytotoxicity flag (confluency mask): cytotoxic (confluency <70% of control); higher = enhanced NF-kB activity
# Outline: as §1
# [4] = library stock concentration (final ~1000-fold dilution): 10 mM, cytotoxicity flag (confluency mask): not cytotoxic, agonist: Imiquimod (TLR7) […]
# [5] = library stock concentration (final ~1000-fold dilution): 10 mM, cytotoxicity flag (confluency mask): not cytotoxic, agonist: MPLA (TLR4) […]
# [6] = agonist: ODN 1826 (TLR9) 0.5 ug/mL
# [7] = agonist: Pam2CSK4 (TLR2/6) 0.1 ug/mL
# [8] = agonist: Pam3CSK4 (TLR2/1) 0.1 ug/mL
# [9] = library stock concentration (final ~1000-fold dilution): 10 mM, cytotoxicity flag (confluency mask): cytotoxic (confluency <70% of control), agonist: Imiquimod (TLR7) […]
# [10] = library stock concentration (final ~1000-fold dilution): 10 mM, cytotoxicity flag (confluency mask): cytotoxic (confluency <70% of control), agonist: MPLA (TLR4) […]
smiles,measurement,setting,value
CCCCOc1nc(N)c2c(n1)N(Cc1cccc(CN3CCCC3)c1)CC(=O)N2,NF-kB SEAP reporter activity,"[1]; library stock concentration (final ~1000-fold dilution): 1 mM, cytotoxicity flag (confluency mask): not cytotoxic, agonist: Imiquimod (TLR7) […]",1.26
same,NF-kB SEAP reporter activity,"[1]; library stock concentration (final ~1000-fold dilution): 1 mM, cytotoxicity flag (confluency mask): not cytotoxic, agonist: MPLA (TLR4) […]",1.91
COCCOc1nc(N)c2[nH]c(=O)n(Cc3ccc(C(=O)O)cc3)c2n1,NF-kB SEAP reporter activity,[1]; [4],1.8
same,NF-kB SEAP reporter activity,[1]; [5],2.54
COCCOc1nc(N)c2[nH]c(=O)n(Cc3ccc(C(=O)O)cc3)c2n1 (library stock concentration (final ~1000-fold dilution): 10 mM),NF-kB SEAP reporter activity,[2]; agonist: LPS (TLR4) 0.1 ug/mL,7.55
same,NF-kB SEAP reporter activity,[2]; [6],2.13
same,NF-kB SEAP reporter activity,[2]; [7],1.46
same,NF-kB SEAP reporter activity,[2]; [8],2.77
CCCCOc1nc(N)c2c(n1)N(Cc1cccc(CN3CCCC3)c1)CC(=O)N2 (library stock concentration (final ~1000-fold dilution): 1 mM),NF-kB SEAP reporter activity,[2]; agonist: LPS (TLR4) 0.1 ug/mL,2.53
same,NF-kB SEAP reporter activity,[2]; [6],1.13
same,NF-kB SEAP reporter activity,[2]; [7],1.17
same,NF-kB SEAP reporter activity,[2]; [8],1.25
Cc1cn(C2CC(O)C(CO)O2)c(=O)[nH]c1=O (centres undefined) (library stock concentration (final ~1000-fold dilution): 10 mM),NF-kB SEAP reporter activity,[2]; agonist: LPS (TLR4) 0.1 ug/mL,1.16
same,NF-kB SEAP reporter activity,[2]; [6],1.03
same,NF-kB SEAP reporter activity,[2]; [7],1.12
same,NF-kB SEAP reporter activity,[2]; [8],1.11
Cc1cn(C2CC(O)C(CO)O2)c(=O)[nH]c1=O (centres undefined),NF-kB SEAP reporter activity,[1]; [4],0.952
same,NF-kB SEAP reporter activity,[1]; [5],1.03
CC1(COc2ccc3c(c2)ncn3-c2ccc3cccc(N4CCC(N)CC4)c3n2)COC1 (library stock concentration (final ~1000-fold dilution): 10 mM),NF-kB SEAP reporter activity,[3]; agonist: LPS (TLR4) 0.1 ug/mL,0.769
same,NF-kB SEAP reporter activity,[3]; [6],1.59
same,NF-kB SEAP reporter activity,[3]; [7],1.81
same,NF-kB SEAP reporter activity,[3]; [8],1.6
COCCOc1ccc2c(c1)ncn2-c1ccc2cccc(N3CCC(N)CC3)c2n1,NF-kB SEAP reporter activity,[1]; [9],2.77
same,NF-kB SEAP reporter activity,[1]; [10],0.871
CC1(COc2ccc3c(c2)ncn3-c2ccc3cccc(N4CCC(N)CC4)c3n2)COC1,NF-kB SEAP reporter activity,[1]; [9],2.9
same,NF-kB SEAP reporter activity,[1]; [10],1.43
COCCOc1ccc2c(c1)ncn2-c1ccc2cccc(N3CCC(N)CC3)c2n1 (library stock concentration (final ~1000-fold dilution): 10 mM),NF-kB SEAP reporter activity,[3]; agonist: LPS (TLR4) 0.1 ug/mL,0.593
same,NF-kB SEAP reporter activity,[3]; [6],0.758
same,NF-kB SEAP reporter activity,[3]; [7],0.862
same,NF-kB SEAP reporter activity,[3]; [8],1.32
OCc1ccccc1OC1OC(CO)C(O)C(O)C1O (centres undefined),NF-kB SEAP reporter activity,[1]; [4],0.917
same,NF-kB SEAP reporter activity,[1]; [5],1.04
OCc1ccccc1OC1OC(CO)C(O)C(O)C1O (centres undefined) (library stock concentration (final ~1000-fold dilution): 10 mM),NF-kB SEAP reporter activity,[2]; agonist: LPS (TLR4) 0.1 ug/mL,0.986
same,NF-kB SEAP reporter activity,[2]; [6],1.08
same,NF-kB SEAP reporter activity,[2]; [7],1.11
same,NF-kB SEAP reporter activity,[2]; [8],1.19
COc1cccc(-c2c(C)n(Cc3c(F)cccc3C(F)(F)F)c(=O)n(CC(NCCCC(=O)O)c3ccccc3)c2=O)c1F (centres undefined) (library stock concentration (final ~1000-fold dilution): 10 mM),NF-kB SEAP reporter activity,[2]; agonist: LPS (TLR4) 0.1 ug/mL,1.32
same,NF-kB SEAP reporter activity,[2]; [6],1.06
same,NF-kB SEAP reporter activity,[2]; [7],0.866
same,NF-kB SEAP reporter activity,[2]; [8],0.768
COc1cccc(-c2c(C)n(Cc3c(F)cccc3C(F)(F)F)c(=O)n(CC(NCCCC(=O)O)c3ccccc3)c2=O)c1F (centres undefined),NF-kB SEAP reporter activity,[1]; [5],1.03
C=CC1(C)CC(OC(=O)CSCCN(CC)CC)C2(C)C(C)CCC3(CCC(=O)C32)C(C)C1O (centres undefined),NF-kB SEAP reporter activity,[1]; [5],1.12
C=CC1(C)CC(OC(=O)CSCCN(CC)CC)C2(C)C(C)CCC3(CCC(=O)C32)C(C)C1O (centres undefined) (library stock concentration (final ~1000-fold dilution): 10 mM),NF-kB SEAP reporter activity,[2]; agonist: LPS (TLR4) 0.1 ug/mL,1.56
same,NF-kB SEAP reporter activity,[2]; [6],0.725
same,NF-kB SEAP reporter activity,[2]; [7],1.11
same,NF-kB SEAP reporter activity,[2]; [8],0.934
Nc1cccc2c1C(=O)N(C1CCC(=O)NC1=O)C2=O (centres undefined),NF-kB SEAP reporter activity,[1]; [4],1.6
same,NF-kB SEAP reporter activity,[1]; [5],1.07
O=C1CCC(N2C(=O)c3ccccc3C2=O)C(=O)N1 (centres undefined),NF-kB SEAP reporter activity,[1]; [4],0.926
same,NF-kB SEAP reporter activity,[1]; [5],0.792
Cc1sc2c(c1C)C(c1ccc(Cl)cc1)=NC(CC(=O)NCCCCNC(=O)COc1cccc3c1C(=O)N(C1CCC(=O)NC1=O)C3=O)c1nnc(C)n1-2 (centres undefined) (library stock concentration (final ~1000-fold dilution): 10 mM),NF-kB SEAP reporter activity,[3]; agonist: LPS (TLR4) 0.1 ug/mL,7.56
same,NF-kB SEAP reporter activity,[3]; [6],3.05
same,NF-kB SEAP reporter activity,[3]; [7],1.99
same,NF-kB SEAP reporter activity,[3]; [8],3.03
Nc1cccc2c1C(=O)N(C1CCC(=O)NC1=O)C2=O (centres undefined) (library stock concentration (final ~1000-fold dilution): 10 mM),NF-kB SEAP reporter activity,[2]; agonist: LPS (TLR4) 0.1 ug/mL,1.16
same,NF-kB SEAP reporter activity,[2]; [6],1.17
same,NF-kB SEAP reporter activity,[2]; [7],1.08
same,NF-kB SEAP reporter activity,[2]; [8],1.35
Cc1sc2c(c1C)C(c1ccc(Cl)cc1)=N[C@@H](CC(=O)NCCCCCCCCNC(=O)COc1cccc3c1C(=O)N(C1CCC(=O)NC1=O)C3=O)c1nnc(C)n1-2 (some centres undefined) (library stock concentration (final ~1000-fold dilution): 10 mM),NF-kB SEAP reporter activity,[3]; agonist: LPS (TLR4) 0.1 ug/mL,3.73
same,NF-kB SEAP reporter activity,[3]; [6],1.84
same,NF-kB SEAP reporter activity,[3]; [7],1.74
same,NF-kB SEAP reporter activity,[3]; [8],3
Cc1sc2c(c1C)C(c1ccc(Cl)cc1)=N[C@@H](CC(=O)NCCCCCCCCNC(=O)COc1cccc3c1C(=O)N(C1CCC(=O)NC1=O)C3=O)c1nnc(C)n1-2 (some centres undefined),NF-kB SEAP reporter activity,[1]; [9],1.73
same,NF-kB SEAP reporter activity,[1]; [10],2.44
O=C1CCC(N2C(=O)c3ccccc3C2=O)C(=O)N1 (centres undefined) (library stock concentration (final ~1000-fold dilution): 10 mM),NF-kB SEAP reporter activity,[2]; agonist: LPS (TLR4) 0.1 ug/mL,1.22
same,NF-kB SEAP reporter activity,[2]; [6],1.01
same,NF-kB SEAP reporter activity,[2]; [7],0.95
same,NF-kB SEAP reporter activity,[2]; [8],1.17
Cc1sc2c(c1C)C(c1ccc(Cl)cc1)=NC(CC(=O)NCCCCNC(=O)COc1cccc3c1C(=O)N(C1CCC(=O)NC1=O)C3=O)c1nnc(C)n1-2 (centres undefined),NF-kB SEAP reporter activity,[1]; [9],1.89
same,NF-kB SEAP reporter activity,[1]; [10],2.59
C/C=C1/C2C=C(C)CC1(N)c1ccc(=O)[nH]c1C2 (centres undefined) (library stock concentration (final ~1000-fold dilution): 2 mM),NF-kB SEAP reporter activity,[2]; agonist: LPS (TLR4) 0.1 ug/mL,1.33
same,NF-kB SEAP reporter activity,[2]; [6],1.01
same,NF-kB SEAP reporter activity,[2]; [7],1.14
same,NF-kB SEAP reporter activity,[2]; [8],1.01
C/C=C1/C2C=C(C)CC1(N)c1ccc(=O)[nH]c1C2 (centres undefined),NF-kB SEAP reporter activity,"[1]; library stock concentration (final ~1000-fold dilution): 2 mM, cytotoxicity flag (confluency mask): not cytotoxic, agonist: Imiquimod (TLR7) […]",0.822
same,NF-kB SEAP reporter activity,"[1]; library stock concentration (final ~1000-fold dilution): 2 mM, cytotoxicity flag (confluency mask): not cytotoxic, agonist: MPLA (TLR4) […]",1.1
CC1c2cccc(O)c2C(=O)C2=C(O)C3(O)C(=O)C(C(N)=O)=C(O)C(N(C)C)C3C(O)C21.CC1c2cccc(O)c2C(=O)C2=C(O)C3(O)C(=O)C(C(N)=O)=C(O)C(N(C)C)C3C(O)C21.CCO.Cl.Cl.O (centres undefined),NF-kB SEAP reporter activity,[1]; [4],0.998
same,NF-kB SEAP reporter activity,[1]; [5],1.13
CC1c2cccc(O)c2C(=O)C2=C(O)C3(O)C(=O)C(C(N)=O)=C(O)C(N(C)C)C3C(O)C21.CC1c2cccc(O)c2C(=O)C2=C(O)C3(O)C(=O)C(C(N)=O)=C(O)C(N(C)C)C3C(O)C21.CCO.Cl.Cl.O (centres undefined) (library stock concentration (final ~1000-fold dilution): 10 mM),NF-kB SEAP reporter activity,[2]; agonist: LPS (TLR4) 0.1 ug/mL,1.6
same,NF-kB SEAP reporter activity,[2]; [6],0.969
same,NF-kB SEAP reporter activity,[2]; [7],1.26
same,NF-kB SEAP reporter activity,[2]; [8],0.938
O=C(O)/C(S)=C/c1c[nH]c2ccc(F)cc12,NF-kB SEAP reporter activity,[1]; [4],0.865
same,NF-kB SEAP reporter activity,[1]; [5],1.08
O=C(O)/C(S)=C/c1c[nH]c2ccc(F)cc12 (library stock concentration (final ~1000-fold dilution): 10 mM),NF-kB SEAP reporter activity,[2]; agonist: LPS (TLR4) 0.1 ug/mL,0.886
same,NF-kB SEAP reporter activity,[2]; [6],0.864
same,NF-kB SEAP reporter activity,[2]; [7],0.988
same,NF-kB SEAP reporter activity,[2]; [8],0.934
COC(=O)C1=C(C)NC(C)=C(C(=O)OCCN2CCN(C(c3ccccc3)c3ccccc3)CC2)C1c1cccc([N+](=O)[O-])c1.Cl.Cl (centres undefined),NF-kB SEAP reporter activity,[1]; [4],0.58
same,NF-kB SEAP reporter activity,[1]; [5],0.873
COC(=O)C1=C(C)NC(C)=C(C(=O)OCCN2CCN(C(c3ccccc3)c3ccccc3)CC2)C1c1cccc([N+](=O)[O-])c1.Cl.Cl (centres undefined) (library stock concentration (final ~1000-fold dilution): 10 mM),NF-kB SEAP reporter activity,[2]; agonist: LPS (TLR4) 0.1 ug/mL,0.834
same,NF-kB SEAP reporter activity,[2]; [6],0.364
same,NF-kB SEAP reporter activity,[2]; [7],0.241
same,NF-kB SEAP reporter activity,[2]; [8],0.405
